The values that follow come from PubChem BioAssay (Tox21).

Inconclusive results are not listed. Unmarked numbers belong to inactive results. Calls of active or inactive are those of the source. Unless noted, calls follow the shape of the dose curve; as a rule, active = well fitted curve in the direction sought with a large enough effect in the repeat runs; inconclusive = weak or mixed curves; inactive = no such curve, though single readings can be large; an effect the other way counts as inactive or inconclusive.

Test [1] addresses Peroxisome proliferator-activated receptor delta (Homo sapiens) (UniProt Q03181). Nature of the test: qHTS assay to identify small molecule agonists of the peroxisome proliferator-activated receptor delta (PPARd) signaling pathway (AID 743212; calls by dose curve). An outline of the steps:
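Cells expressing a UAS-driven beta-lactamase reporter (PPARd-bla HEK293H) were given test compounds after a 5 h settle and kept at 37 C. Reporter activity was then measured as FRET fluorescence using LiveBLAzer B/G substrate.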

Test [2] in a line: qHTS assay to identify small molecule antagonists of the peroxisome proliferator-activated receptor delta (PPARd) signaling pathway - cell viability counter screen (AID 743213). Also: nearly all actives have a fitted effect of over 50% in size. An outline of the steps: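 Same-well viability: cells pre-incubated 5 h, dosed with compound plus 300 nM L165041, kept 17 h at 37 C, FRET substrate 2 h RT, then CellTiter-Glo 30 min RT and luminescence.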
A general note: In qHTS, concentration-response curves come from the screen itself.

Test [3] in a line: qHTS assay to identify small molecule agonists of the farnesoid-X-receptor (FXR) signaling pathway - cell viability counter screen (AID 743218). Also: nearly all actives have a fitted effect of over 45% in size. Also: potency is read from the fitted curve at half-maximal effect. The method in brief: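 Same-well cytotoxicity check on FXR-UAS-bla HEK 293T cells: 5 h attachment, 16 h compound at 37 C, CellTiter-Glo luminescence read at room temperature after 30 min.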
Test [4] in a line: qHTS assay to identify small molecule antagonists of the farnesoid-X-receptor (FXR) signaling pathway - cell viability counter screen (AID 743221; active = well fitted cell-killing curve with a large enough effect in the repeat runs, not every such curve was filed as active; also: nearly all actives have a fitted effect of over 50% in size). The method in brief:
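Cytotoxicity counter screen run in the FXR-bla reporter wells: HEK 293T cells exposed to compound with 50 uM (final) chenodeoxycholic acid for 16 h, 37 C, then viability measured by CellTiter-Glo luminescence after 30 min, room temperature.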

Test [5] deals with Vitamin D3 receptor (Homo sapiens) (UniProt P11473). In words: qHTS assay to identify small molecule agonists of the vitamin D receptor (VDR) signaling pathway (AID 743222; calls by dose curve). The method in brief: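 Using LiveBLAzer B/G FRET detection, agonism was scored in VDR-bla cells exposed overnight (16 h, 37C) to DMSO-dissolved compounds; substrate incubation was 2 h at room temperature.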

For test [6] the target is unchanged. In words: qHTS assay to identify small molecule antagonists of the vitamin D receptor (VDR) signaling pathway (AID 743223; active = well fitted inhibition curve with a large enough effect in the signal ratio in the repeat runs, not every such curve was filed as active; the % refers to the signal ratio). The method in brief: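 Antagonist mode: compound added to VDR-bla cells alongside agonist 1alpha,25-dihydroxyvitamin D3 (3 nM final), incubation 16 h at 37C. Read-out is LiveBLAzer FRET fluorescence, 2 h at room temperature.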
A short description of test [7]: qHTS assay to identify small molecule agonists of the vitamin D receptor (VDR) signaling pathway - cell viability counter screen (AID 743224). Also: series mostly up to about 63 µM; nearly all actives have a fitted effect of over 50% in size. An outline of the steps: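 Counter screen for cytotoxicity: VDR-bla cells at 2,000 cells/well, 16 h compound exposure, then CellTiter-Glo luminescence after the beta-lactamase measurement.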
Test [8] concerns the target Peroxisome proliferator-activated receptor delta (Homo sapiens) (UniProt Q03181). In words: qHTS assay to identify small molecule antagonists of the peroxisome proliferator-activated receptor delta (PPARd) signaling pathway (AID 743215; active = well fitted inhibition curve with a large enough effect in the signal ratio in the repeat runs, not every such curve was filed as active; the % refers to the signal ratio;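 also: cells stimulated with agonist L165041 at 300 nM final during compound exposure; series mostly up to about 62 µM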). An outline of the steps: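 Screen format: qHTS, antagonist mode. HEK293H PPARd-bla cells received compound and 300 nM L165041 (final), 17 h, 37 C. Beta-lactamase detected via FRET substrate fluorescence, 2 h, room temperature.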

Test [9] has as its target Bile acid receptor (Homo sapiens) (UniProt Q96RI1). Nature of the test: qHTS assay to identify small molecule agonists of the farnesoid-X-receptor (FXR) signaling pathway (AID 743220; active = well fitted activation curve with a large enough effect in the signal ratio in the repeat runs, not every such curve was filed as active; the % refers to the signal ratio). An outline of the steps:
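FXR-UAS-bla HEK 293T cells carrying a UAS-driven beta-lactamase reporter were plated for 5 h at 37C/5% CO2, then exposed to DMSO-dissolved Tox21 10K compounds for 16 h at 37C. A LiveBLAzer B/G FRET substrate was loaded for 2 h at room temperature before fluorescence reading.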

The target is the same in test [10]. Nature of the test: qHTS assay to identify small molecule antagonists of the farnesoid-X-receptor (FXR) signaling pathway (AID 743217; active = well fitted inhibition curve with a large enough effect in the signal ratio in the repeat runs, not every such curve was filed as active; the % refers to the signal ratio). The method in brief: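 Quantitative HTS, beta-lactamase reporter format: FXR-UAS-bla HEK 293T cells co-treated 16 h at 37 °C with compounds and 50 uM final chenodeoxycholic acid, then read by B/G FRET fluorescence.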

Sequence of Peroxisome proliferator-activated receptor delta (Homo sapiens) (Q03181 whole entry, looked up): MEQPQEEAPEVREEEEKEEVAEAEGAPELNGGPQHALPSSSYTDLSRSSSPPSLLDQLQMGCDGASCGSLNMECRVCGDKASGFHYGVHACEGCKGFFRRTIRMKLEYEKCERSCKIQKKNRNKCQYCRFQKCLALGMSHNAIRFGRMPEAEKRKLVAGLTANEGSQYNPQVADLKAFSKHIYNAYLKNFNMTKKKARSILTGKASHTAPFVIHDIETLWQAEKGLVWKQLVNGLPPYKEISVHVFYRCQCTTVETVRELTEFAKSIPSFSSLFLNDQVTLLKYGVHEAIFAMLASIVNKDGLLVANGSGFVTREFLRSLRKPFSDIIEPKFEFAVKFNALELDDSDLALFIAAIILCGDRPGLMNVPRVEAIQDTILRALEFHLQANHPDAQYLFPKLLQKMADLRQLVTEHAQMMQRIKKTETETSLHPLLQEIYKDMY
Sequence of Vitamin D3 receptor (Homo sapiens) (P11473 whole entry, looked up): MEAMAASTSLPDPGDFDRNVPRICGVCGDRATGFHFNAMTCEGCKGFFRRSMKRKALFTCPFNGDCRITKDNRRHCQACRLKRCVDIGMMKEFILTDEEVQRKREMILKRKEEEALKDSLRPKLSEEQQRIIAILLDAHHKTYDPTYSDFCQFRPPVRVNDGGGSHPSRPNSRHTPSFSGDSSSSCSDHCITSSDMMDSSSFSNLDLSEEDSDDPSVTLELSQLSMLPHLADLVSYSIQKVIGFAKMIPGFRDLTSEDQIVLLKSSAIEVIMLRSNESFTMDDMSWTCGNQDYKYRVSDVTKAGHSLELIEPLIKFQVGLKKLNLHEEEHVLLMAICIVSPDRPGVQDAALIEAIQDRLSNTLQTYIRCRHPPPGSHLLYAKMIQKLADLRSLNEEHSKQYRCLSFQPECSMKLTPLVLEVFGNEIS
Sequence of Bile acid receptor (Homo sapiens) (Q96RI1 whole entry, looked up): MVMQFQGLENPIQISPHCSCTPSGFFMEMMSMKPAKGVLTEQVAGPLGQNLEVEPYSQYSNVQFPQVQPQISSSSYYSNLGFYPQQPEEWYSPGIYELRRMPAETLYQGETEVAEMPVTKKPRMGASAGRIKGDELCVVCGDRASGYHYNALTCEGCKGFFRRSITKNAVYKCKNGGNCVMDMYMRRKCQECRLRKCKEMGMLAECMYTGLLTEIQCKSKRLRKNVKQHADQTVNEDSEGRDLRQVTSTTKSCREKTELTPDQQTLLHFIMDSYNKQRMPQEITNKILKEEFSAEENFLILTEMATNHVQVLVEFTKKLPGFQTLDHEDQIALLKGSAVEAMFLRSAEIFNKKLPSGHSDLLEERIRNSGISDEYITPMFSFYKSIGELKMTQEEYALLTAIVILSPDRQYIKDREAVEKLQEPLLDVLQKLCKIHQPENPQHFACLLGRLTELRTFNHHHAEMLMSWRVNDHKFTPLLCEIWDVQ

With `OCCCO`, the Potency result in [1], in test [2], in test [3] and in test [4] was “inactive” each time. Moreover, the outcome in test [5], in test [6] and in test [7] was inactive.
Take `CCCOC(C)=O`: the Potency entry in test [1] and in [3] was “inactive” throughout. In addition, the molecule was classed as inactive in test [8] and in test [7].
Take `CCCCCCCCCCCCN1CCOCC1`: the Potency result in [1], in test [2], in [3] and in test [4] was “inactive” throughout. Further, the result in test [5] and in test [7] was inactive.
`CCC(CC)C(=O)O`: the Potency result in test [1], in test [2] and in [3] was “inactive” each time. Also, the call in test [5] and in test [6] was inactive.
For `CC(Cc1ccccc1)(NC(=O)CN)c1ccccc1` (stereo unspecified), the Potency entry in [1], in test [3] and in test [4] was “inactive” in each case. The call in test [8], in test [9], in test [5], in test [6] and in [7] was inactive.
Consider `CC[C@H](NC(C)C)[C@H](O)c1ccc(O)c2[nH]c(=O)ccc12`, for which the Potency entry in test [1], in test [2], in [3] and in [4] was “inactive” throughout. For the same molecule, the result in [6] was inactive.
With `Cc1ccc2c(Cl)cc(Cl)c(O)c2n1`, the Potency result in test [1], in test [2] and in [4] was “inactive” in each case. Also, the call in test [5], in test [6] and in [7] was inactive.
In the case of `CCCc1ccc(OC)cc1`, the Potency entry in [1], in test [3] and in test [4] was “inactive” each time. The outcome in [8], in [5] and in [7] was inactive.
With `CC(C(=O)O)c1ccc2c(c1)Cc1cccnc1O2` (stereo unspecified), the Potency result in test [1], in [2], in test [3] and in test [4] was “inactive” each time. Besides, the molecule was classed as inactive in test [5], in [6] and in [7].
Take `Clc1cc(Cl)c2c(c1)N=C1CCCCCN1C2`: the Potency entry in test [1], in [3] and in test [4] was “inactive” each time. Besides, the call in [8], in [9], in [5], in test [6] and in [7] was inactive.
On to `CCCC1CCCC(=O)O1` (stereo unspecified), for which the Potency entry in [2], in test [3] and in [4] was “inactive” each time. The molecule was called inactive in [8] and in test [7].
Take `O=C(NC1CCN(CCc2c[nH]c3ccccc23)CC1)c1ccccc1`: the Potency entry in test [2], in test [3] and in test [4] was “inactive” throughout.
Turning to `CCc1ccc(C(=O)C(C)CN2CCCCC2)cc1` (stereo unspecified), the Potency entry in test [2] and in [4] was “inactive” each time. Further, in test [8], the result was inactive.
In the case of `Cc1c(-c2cccnc2)c2ccccc2n1CCCCC(=O)O`, the Potency result in test [2], in [3] and in test [4] was “inactive” each time. Also, the outcome in test [8], in test [10], in test [9], in [5], in [6] and in test [7] was inactive.
In the case of `C(/C=C/C=C/Nc1ccccc1)=Nc1ccccc1`, the Potency result in test [2], in test [3] and in [4] was “inactive” each time. Also, the molecule was classed as inactive in test [8], in [10], in test [9], in test [5], in test [6] and in [7].
Regarding `Cc1nc2sccn2c(=O)c1CCN1CCC(=C(c2ccc(F)cc2)c2ccc(F)cc2)CC1`, the Potency result in test [1] and in test [4] was “inactive” in each case. The Potency in test [3] is 26.6 µM (active). Besides, the molecule was called inactive in [7].
For the molecule `CC(C)(C)c1cc(C=O)cc(C(C)(C)C)c1O`, the Potency entry in [2], in test [3] and in [4] was “inactive” in each case. Further, the molecule was classed as inactive in test [9], in test [5], in test [6] and in test [7].
With `CC(CC(C#N)(c1ccccc1)C(C)C)N(C)C` (stereo unspecified), the Potency entry in test [2], in test [3] and in test [4] was “inactive” throughout. In addition, the outcome in [9] was inactive.
For `O=C(C1CCCCC1)N1CC(=O)N2CCCc3ccccc3C2C1` (stereo unspecified), the Potency entry in test [2], in test [3] and in test [4] was “inactive” each time. Besides, the molecule was called inactive in test [8] and in test [7].
Take `OCCc1ccncc1`: the Potency result in [2], in test [3] and in test [4] was “inactive” each time. Further, the call in test [9], in test [6] and in test [7] was inactive.
As for `COc1ccc(C(=O)c2ccc(C)cc2)c(O)c1`, the Potency result in [1] was “inactive”. The result in test [6] and in test [7] was inactive.
For `CCCCCCCCCC(C)C=O` (stereo unspecified), the Potency entry in [2], in test [3] and in test [4] was “inactive” in each case. Also, the call in test [9], in test [5], in test [6] and in test [7] was inactive.
As for `Nc1ncnc2c1ncn2[C@@H]1O[C@H](CO)[C@@H](O)[C@H]1O`, the Potency entry in [2], in test [3] and in test [4] was “inactive” throughout. In addition, the molecule was called inactive in [9], in test [5], in test [6] and in test [7].
In the case of `c1ccc(CN(Cc2ccccc2)Cc2ccccc2)cc1`, the Potency entry in [2], in test [3] and in [4] was “inactive” in each case. The outcome in test [5] and in test [6] was inactive.
Take `O=C(O)CNc1ccccc1`: the Potency result in test [1], in test [3] and in test [4] was “inactive” each time. Besides, the molecule was classed as inactive in test [9], in [5], in [6] and in test [7].
